From PubChem BioAssay (NCATS)
Values joined by “and” are separate entries in the source; they are usually repeats but may differ in a detail not shown here. Equal values may be shown once. Records with an inconclusive call do not appear. Active and inactive are the calls of the source. Unless noted, calls come from the whole dose curve; as a rule, active = well fitted curve in the direction sought with a large enough effect; inconclusive = small, poorly fitted or top-dose-only effect, or another doubt; inactive = no such curve, though single readings can be large; an effect the other way counts as inactive or inconclusive.

Legend:
[1] = Primary qHTS for small molecule stabilizers of the endoplasmic reticulum resident proteome: Secreted ER Calcium Modulated Protein (SERCaMP) assay (AID 1508630); note: potency is the fitted concentration of half-maximal effect; for activity change, negative = inhibition: % is set by controls: 0 for no effect and ±100 for the full control effect
Procedure, shortened: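 GLuc-SERCaMP-expressing SH-SY5Y cells, pretreated 16 h with compound, are challenged with thapsigargin to empty ER calcium stores; after 4 h, coelenterazine is added directly to the medium and luminescence is imaged.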

[2] = target: Cytochrome P450 2D6 (Homo sapiens) (UniProt P10635); assay: Cytochrome P450 family 2 subfamily D member 6 (CYP2D6) small molecule antagonists: luciferase biochemical (cell-free) qHTS assay (AID 1645840; active = well fitted curve in the direction sought with a large enough effect in the repeat runs; an effect the other way counts as inactive or inconclusive; note: nearly all actives have a fitted effect of over 55% in size; note: potency is the fitted concentration of half-maximal effect; for activity change, negative = inhibition: % is set by controls: 0 for no effect and ±100 for the full control effect)
Sequence of Cytochrome P450 2D6 (Homo sapiens) (P10635 whole entry, looked up): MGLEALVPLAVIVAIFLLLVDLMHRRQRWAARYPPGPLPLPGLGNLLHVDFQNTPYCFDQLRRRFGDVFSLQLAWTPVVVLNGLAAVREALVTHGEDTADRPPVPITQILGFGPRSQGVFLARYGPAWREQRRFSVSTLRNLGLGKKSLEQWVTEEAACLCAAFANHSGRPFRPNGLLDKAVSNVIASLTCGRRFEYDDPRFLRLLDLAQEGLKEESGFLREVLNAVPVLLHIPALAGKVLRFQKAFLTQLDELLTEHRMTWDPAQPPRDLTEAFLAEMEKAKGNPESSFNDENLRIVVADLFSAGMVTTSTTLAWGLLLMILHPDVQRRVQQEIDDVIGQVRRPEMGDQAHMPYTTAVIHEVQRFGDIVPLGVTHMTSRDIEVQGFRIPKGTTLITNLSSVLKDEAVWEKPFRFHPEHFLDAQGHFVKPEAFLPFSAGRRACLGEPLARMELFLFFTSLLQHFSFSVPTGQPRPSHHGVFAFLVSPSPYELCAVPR
Procedure, shortened: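 P450-Glo luminescent screen: recombinant CYP2D6 enzyme–proluciferin substrate mix preincubated with compound 10 min at room temperature, then NADPH regeneration added for 1 h at room temperature. Detection reagent added for 20 min; luciferin light read as relative luminescence units.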

[3] = target: Cytochrome P450 2C9 (Homo sapiens) (UniProt P11712); assay: Cytochrome P450 family 2 subfamily C member 9 (CYP2C9) small molecule antagonists: luciferase biochemical (cell-free) qHTS assay (AID 1645842; active = well fitted curve in the direction sought with a large enough effect in the repeat runs; an effect the other way counts as inactive or inconclusive; note: nearly all actives have a fitted effect of over 55% in size; note: potency is the fitted concentration of half-maximal effect)
Sequence of Cytochrome P450 2C9 (Homo sapiens) (P11712 whole entry, looked up): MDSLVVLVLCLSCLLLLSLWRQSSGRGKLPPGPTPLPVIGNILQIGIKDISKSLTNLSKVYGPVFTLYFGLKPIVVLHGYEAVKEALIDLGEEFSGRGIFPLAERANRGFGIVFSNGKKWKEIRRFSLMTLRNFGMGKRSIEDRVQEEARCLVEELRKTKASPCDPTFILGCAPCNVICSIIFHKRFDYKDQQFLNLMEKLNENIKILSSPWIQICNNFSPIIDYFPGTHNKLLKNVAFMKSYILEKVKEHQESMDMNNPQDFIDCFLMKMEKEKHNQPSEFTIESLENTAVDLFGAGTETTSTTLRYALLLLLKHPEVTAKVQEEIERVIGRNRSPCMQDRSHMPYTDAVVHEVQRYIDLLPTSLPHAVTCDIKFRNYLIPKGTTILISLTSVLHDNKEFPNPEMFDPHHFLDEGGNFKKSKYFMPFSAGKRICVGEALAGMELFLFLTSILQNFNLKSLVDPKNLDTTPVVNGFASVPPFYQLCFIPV
Procedure, shortened: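 Luminescence, after 20 min with luciferin detection reagent, reflected CYP2C9 turnover during a 1 h NADPH-driven reaction at 37C. Enzyme-substrate mix contained 0.4% bovine serum albumin and was preincubated with compound 10 min at room temperature.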

[4] = Primary qHTS for inhibitors of nuclear receptor binding SET domain protein 2 (NSD2) in an isogenic RCH-ACV NSD2 p.E1099K mutant (9B) (AID 1645876); note: nearly all actives have a fitted effect of over 70% in size; note: potency is the fitted concentration of half-maximal effect
[5] = Primary qHTS for inhibitors of nuclear receptor binding SET domain protein 2 (NSD2) in an RCH-ACV wild type WT cells (2C) (AID 1645877); note: nearly all actives have a fitted effect of over 70% in size; note: potency is the fitted concentration of half-maximal effect
[6] = target: Catechol O-methyltransferase (Homo sapiens) (UniProt P21964); assay: Confirmatory Screen for Target Class Profiling of Small Molecule Inhibitors of Methyltransferases (AID 1745852); settings: MTase-Glo luminescence, SAH detection, recombinant enzyme; measured here: COMT max response; stronger effect = lower value; for activity change, negative = inhibition: % is set by controls: 0 for no effect and ±100 for the full control effect
Sequence of Catechol O-methyltransferase (Homo sapiens) (P21964 whole entry, looked up): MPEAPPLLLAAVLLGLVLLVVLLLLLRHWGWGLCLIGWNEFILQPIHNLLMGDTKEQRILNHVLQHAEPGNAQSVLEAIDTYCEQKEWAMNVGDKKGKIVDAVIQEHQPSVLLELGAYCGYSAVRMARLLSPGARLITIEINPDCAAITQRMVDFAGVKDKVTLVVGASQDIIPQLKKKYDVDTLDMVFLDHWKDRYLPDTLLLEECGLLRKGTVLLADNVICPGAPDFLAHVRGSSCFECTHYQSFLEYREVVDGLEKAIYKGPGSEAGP

[7] = target: Guanidinoacetate N-methyltransferase (Homo sapiens) (UniProt Q14353); assay: as above; settings: MTase-Glo luminescence, SAH detection, recombinant enzyme; activity change, negative = inhibition: at 57.3 µM (top of the series)
[8] = target: Nicotinamide N-methyltransferase (Homo sapiens) (UniProt P40261); assay: as above; settings: MTase-Glo luminescence, SAH detection, recombinant enzyme; measured here: NNMT max response; stronger effect = lower value
Sequence of Nicotinamide N-methyltransferase (Homo sapiens) (P40261 whole entry, looked up): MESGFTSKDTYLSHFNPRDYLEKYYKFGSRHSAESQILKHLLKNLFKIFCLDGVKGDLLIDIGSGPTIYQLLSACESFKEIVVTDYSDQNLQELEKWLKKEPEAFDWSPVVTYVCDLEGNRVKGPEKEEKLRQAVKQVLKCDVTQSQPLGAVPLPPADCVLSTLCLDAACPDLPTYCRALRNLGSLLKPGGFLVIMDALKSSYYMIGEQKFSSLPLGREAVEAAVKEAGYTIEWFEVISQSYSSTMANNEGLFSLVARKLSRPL

[9] = target: Phenylethanolamine N-methyltransferase (Homo sapiens) (UniProt P11086); assay: as above; settings: MTase-Glo luminescence, SAH detection, recombinant enzyme; measured here: PNMT max response; stronger effect = lower value
Sequence of Phenylethanolamine N-methyltransferase (Homo sapiens) (P11086 whole entry, looked up): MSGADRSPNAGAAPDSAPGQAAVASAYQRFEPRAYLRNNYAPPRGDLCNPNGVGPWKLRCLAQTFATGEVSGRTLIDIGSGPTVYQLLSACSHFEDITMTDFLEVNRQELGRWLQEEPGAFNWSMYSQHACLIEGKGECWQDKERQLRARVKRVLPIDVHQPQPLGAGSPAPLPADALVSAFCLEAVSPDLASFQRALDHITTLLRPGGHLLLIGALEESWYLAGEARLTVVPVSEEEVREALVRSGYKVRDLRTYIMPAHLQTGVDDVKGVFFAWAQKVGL

[10] = NCATS anti-infectives library activity on HEK293 viability as a counter-qHTS vs the C. elegans viability qHTS (AID 1745854);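 note: HEK293 cells exposed to compounds for 24 hr before the viability read; % is set by controls: 0 for no effect and ±100 for the full control effect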
Procedure, shortened: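 HEK293 cells (1,500/well) exposed 24 hr at 37C to 1:5 titrations, up to 41.7 uM final; counter-screen to a C. elegans viability qHTS. Viability by CellTiter-Glo luminescence after 10 min at room temperature; digitonin as control.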

SMILES	Potency [1]	Potency [2]	Potency [3]	Potency [4]	Potency [5]	activity [6]	activity change, negative = inhibition [7]	activity [8]	activity [9]	outcome [10]
CNC1CCC(N(Cc2cccc(-c3ccncc3)c2)C(=O)c2sc3ccccc3c2Cl)CC1 (configuration not stated)	inactive	4.25 µM (active)	10.7 µM (active)	5.15 µM (active) and 9.34 µM (active)	5.78 µM (active) and 7.42 µM (active)	-14.8%	-1.13%	-65.2%	-20.3%	
Clc1ccc(C2(c3ccc(-c4cn[nH]c4)cc3)CCNCC2)cc1	inactive	3.38 µM (active)	1.2 µM (active)	3.65 µM (active) and 3.72 µM (active)		0.191%	0%	-22.3%	-4.19%	
COc1cc(Nc2nc3ccccc3nc2NS(=O)(=O)c2ccc(NC(=O)c3ccc(C)c(OC)c3)cc2)cc(OC)c1	8.41 µM (active)	inactive	7.56 µM (active)	inactive	inactive					
Cc1cnc(CNC(=O)c2c(=O)c3ccc(N4CCCN(C)CC4)nc3n3c2sc2ccccc23)cn1	inactive	inactive	inactive	0.152 µM (active)	0.121 µM (active)					
Cc1cc(C(C)Nc2ccccc2)c2nc(N3CCOCC3)cc(=O)n2c1 (configuration not stated)	inactive	inactive	1.07 µM (active)	2.3 µM (active) and 2.63 µM (active)	2.3 µM (active) and 2.63 µM (active)					
CN(C)CCOc1cc(-c2cn[nH]c2)ccc1NC(=O)C1COc2ccccc2O1 (configuration not stated)	inactive	2.68 µM (active)	0.674 µM (active)		4.59 µM (active)					
COc1ccc(CCC(=O)Nc2nc3ccc(Cl)cc3s2)cc1OC	inactive	inactive	6.01 µM (active)	inactive	inactive					
COc1nccc(-c2c(-c3ccc(F)cc3)ncn2C2CCC(O)CC2)n1 (configuration not stated)	inactive	inactive	inactive		20.9 µM (active)					
O=C(Nc1cccc(C(F)(F)F)c1)Nc1cc(S(=O)(=O)NC2CC2)ccc1-c1ccsc1	inactive	5.35 µM (active)	3.38 µM (active)	23.5 µM (active)	23 µM (active)					
Cc1ccc2c(c1)c1c(n2CCc2ccc(C)nc2)CCN(C)C1	inactive	8.49 µM (active)	10.7 µM (active)	14.5 µM (active)		-6.68%	-3.88%	-13.3%	-2.48%	
CC[C@H](CC#N)OC(=O)N[C@@H](C)c1cccc(NC(=O)Nc2ccc(-c3cnco3)c(OC)c2)c1	inactive	0.338 µM (active)	0.0756 µM (active)	129 nM (active) and 166 nM (active)	0.23 µM (active)					
Cc1nn(Cc2ccccc2Cl)c(C)c1CN(C)CC(O)COc1ccc(Cl)cc1 (configuration not stated)	inactive	0.536 µM (active)	inactive	18.6 µM (active)	14.8 µM (active)					
NS(=O)(=O)c1ccc(Nc2nc(OCC3CCCCC3)c3[nH]cnc3n2)cc1	inactive	19 µM (active)	26.8 µM (active)	13.2 µM (active)		-14.9%	-2.65%	-73.9%	-14.7%	
CNC(=O)c1c(-c2ccc(F)cc2)oc2cc(N(CCO)S(C)(=O)=O)c(C3CC3)cc12	inactive	inactive	10.7 µM (active)	inactive	inactive					inactive
CNC(=O)[C@H](Cc1ccccc1)NC(=O)[C@H](CC(C)C)[C@H](CSc1cccs1)C(=O)NO	inactive	inactive	inactive	inactive						inactive
Nc1ccc(-c2ccc3ncc4ccc(=O)n(-c5cccc(C(F)(F)F)c5)c4c3c2)cn1	inactive	23.9 µM (active)	2.13 µM (active)	14.8 nM (active) and 23.1 nM (active)	20.9 nM (active) and 18.4 nM (active)					
C[C@@]1(c2cc(-c3cncnc3)c(F)cc2F)CCSC(N)=N1	inactive	6.74 µM (active)	16.9 µM (active)	inactive						inactive
O=C(Nc1ccc(OC(F)(F)F)cc1)c1sccc1NCc1ccnc2ccccc12	inactive	16.9 µM (active)	7.56 µM (active)	16.6 µM (active) and 14.6 µM (active)	18.6 µM (active)					
Cc1cccc2c1CC[C@H](CN1CCC(c3c(Cl)cccc3Cl)CC1)C[C@@H]2O	inactive	2.13 µM (active)	9.52 µM (active)	10.3 µM (active)	7.28 µM (active)					
